# Measured values as given in PubChem BioAssay AID651919 (Sanford-Burnham Center for Chemical Genomics, 2012).
# Where “and” joins values, the source holds several entries; their conditions need not be identical. Equal values may be shown once.
# Target: C-X-C chemokine receptor type 6 (Homo sapiens) (UniProt O00574)
# Assay: CXCR6 and CXCR5 receptor antagonist panel, profiling panel, selectivity assay for CXCR6 antagonist project, cell-based, CHO-K1 PathHunter beta-arrestin, luminescence, set 4 (AID 651919)
# Conditions: run 1, at 79 µM (top of the series)
# C-X-C chemokine receptor type 6 (Homo sapiens), sequence (O00574 whole entry, looked up): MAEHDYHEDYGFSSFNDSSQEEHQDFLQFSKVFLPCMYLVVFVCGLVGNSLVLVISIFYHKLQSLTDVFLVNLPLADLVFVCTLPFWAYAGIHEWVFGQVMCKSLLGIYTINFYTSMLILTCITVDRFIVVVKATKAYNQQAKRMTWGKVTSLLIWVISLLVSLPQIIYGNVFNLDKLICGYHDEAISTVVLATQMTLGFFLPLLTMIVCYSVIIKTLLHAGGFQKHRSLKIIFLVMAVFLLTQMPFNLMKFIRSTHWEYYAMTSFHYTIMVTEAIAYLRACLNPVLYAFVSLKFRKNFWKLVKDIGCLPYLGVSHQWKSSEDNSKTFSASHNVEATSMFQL
row,Structure (SMILES),inhibition
1,COc1cccc(C(=O)NC2CC3CCCC(C2)N3CC(=O)Nc2ccc(Cl)cc2)c1 (centres undefined),1.72%
2,COc1cc(C(=O)NC2CC3CCCC(C2)N3CC(=O)Nc2ccc(Cl)cc2)cc(OC)c1OC (centres undefined),88.2%
3,COc1ccc(C(=O)NC2CC3CCCC(C2)N3CC(=O)Nc2ccc(Cl)cc2)cc1OC (centres undefined),9.09%
4,COc1cc(C(=O)NC2CC3CCCC(C2)N3CC(=O)Nc2ccccc2Cl)cc(OC)c1OC (centres undefined),99.8% and 101%
5,COc1cc(OC)cc(C(=O)NC2CC3CCCC(C2)N3CC(=O)Nc2ccc(Cl)cc2)c1 (centres undefined),5.14%
6,COc1ccc(NC(=O)CN2C3CCCC2CC(NC(=O)c2ccc(OC)cc2)C3)cc1 (centres undefined),-3.32%
7,COc1ccccc1NC(=O)CN1C2CCCC1CC(NC(=O)c1cc(OC)c(OC)c(OC)c1)C2 (centres undefined),97.4%
8,COc1cc(OC)cc(C(=O)NC2CC3CCCC(C2)N3CC(=O)Nc2ccccc2)c1 (centres undefined),12.4%
9,COc1ccc(C(=O)NC2CC3CCCC(C2)N3CC(=O)Nc2ccc(C)cc2)cc1OC (centres undefined),23.5%
10,COc1cc(OC)cc(C(=O)NC2CC3CCCC(C2)N3CC(=O)Nc2ccc(F)cc2)c1 (centres undefined),7.92%
11,O=C(CN1C2CCCC1CC(NC(=O)c1ccccc1)C2)Nc1ccccc1 (centres undefined),10.1%
12,COc1ccc(C(=O)NC2CC3CCCC(C2)N3CC(=O)Nc2ccc(Cl)cc2)cc1 (centres undefined),-4.29%
13,COc1ccc(NC(=O)CN2C3CCCC2CC(NC(=O)c2cccc(OC)c2)C3)cc1 (centres undefined),0.669%
14,COc1cccc(C(=O)NC2CC3CCCC(C2)N3CC(=O)Nc2ccc(F)cc2)c1 (centres undefined),-1.02%
15,O=C(CN1C2CCCC1CC(NC(=O)c1ccc3c(c1)OCO3)C2)Nc1ccc(F)cc1 (centres undefined),-0.62%
16,COc1ccc(C(=O)NC2CC3CCCC(C2)N3CC(=O)Nc2ccccc2)cc1 (centres undefined),0.75%
17,COc1cc(OC)cc(C(=O)NC2CC3CCCC(C2)N3CC(=O)Nc2ccc(C)cc2)c1 (centres undefined),10.9%

row,Structure (SMILES),inhibition
1,COc1cccc(C(=O)NC2CC3CCCC(C2)N3CC(=O)Nc2ccc(C)cc2)c1 (centres undefined),16.6%
2,COc1ccc(NC(=O)CN2C3CCCC2CC(NC(=O)c2cc(OC)c(OC)c(OC)c2)C3)cc1 (centres undefined),66.4%
3,COc1cccc(C(=O)NC2CC3CCCC(C2)N3CC(=O)Nc2ccccc2)c1 (centres undefined),16.6%
4,O=C(CN1C2CCCC1CC(NC(=O)c1ccc3c(c1)OCO3)C2)Nc1ccc(Cl)cc1 (centres undefined),3.65%
5,COc1cc(C(=O)NC2CC3CCCC(C2)N3CC(=O)Nc2ccc(F)cc2)cc(OC)c1OC (centres undefined),84.8%
6,COc1ccc(NC(=O)CN2C3CCCC2CC(NC(=O)c2cc(OC)cc(OC)c2)C3)cc1 (centres undefined),11.5%
7,COc1ccc(C(=O)NC2CC3CCCC(C2)N3CC(=O)Nc2ccc(F)cc2)cc1OC (centres undefined),15%
8,O=C(CN1C2CCCC1CC(NC(=O)c1ccc3c(c1)OCO3)C2)Nc1ccccc1 (centres undefined),12.3%
9,COc1cc(C(=O)NC2CC3CCCC(C2)N3CC(=O)Nc2ccc(C)cc2)cc(OC)c1OC (centres undefined),79%
10,Cc1ccc(NC(=O)CN2C3CCCC2CC(NC(=O)c2ccc4c(c2)OCO4)C3)cc1 (centres undefined),11.9%
11,COc1ccc(NC(=O)CN2C3CCCC2CC(NC(=O)c2ccc(OC)c(OC)c2)C3)cc1 (centres undefined),12.2%
12,COc1ccc(C(=O)NC2CC3CCCC(C2)N3CC(=O)Nc2ccc(F)cc2)cc1 (centres undefined),-4.57%
13,COc1cc(C(=O)NC2CC3CCCC(C2)N3CC(=O)Nc2ccccc2)cc(OC)c1OC (centres undefined),96.3% and 90.5%
14,COc1ccc(NC(=O)CN2C3CCCC2CC(NC(=O)c2ccc4c(c2)OCO4)C3)cc1 (centres undefined),-0.217%
15,COc1ccc(C(=O)NC2CC3CCCC(C2)N3CC(=O)Nc2ccccc2)cc1OC (centres undefined),33.7%
16,COc1ccc(C(=O)NC2CC3CCCC(C2)N3CC(=O)Nc2ccc(C)cc2)cc1 (centres undefined),13.2%
17,COc1ccc(CN2C3CCCC2CC(NC(=O)c2cc(OC)c(OC)c(OC)c2)C3)cc1 (centres undefined),57.9%
